Measured values as given in ChEMBL document CHEMBL3988442, “University of Dundee, Small-Polar-MMV Screening Library” (2021).
Among all 48,000 compounds or so, about 13,000 (27%) showed an effect of 50% or more. Some of the results follow.

What follows are molecules tested on Wolbachia pipientis (assay: Anti-Wolbachia Cell-Based Screen). Conditions: 5 µM.
Assay type: functional
Parameters: scale not given: in the data most compounds retested in dose-response had high values

First: CSc1cccc(NC(=O)N2CCCC(CNC(=O)c3ccco3)C2)c1 (stereo unspecified)
Second: NC(=O)NC(CC(=O)NCCc1cccc(F)c1)c1cccs1 (stereo unspecified)
The “Percent Effect” value of the first is lower: -2.877% for the first, 2.392% for the second.

Going from `CSCCCn1ccnc1-c1cccc(C#N)c1` to `Cc1ccsc1C(Cn1ccnc1-c1ccccc1C(=O)O)N(C)C` (stereo unspecified), the “Percent Effect” value falls from -12.84% to -13.02%.

Compared with `CC(C)=CCC/C(C)=C\CNCc1ccco1`, `CC(CNC(=O)CCCc1ccccn1)c1ccsc1` (stereo unspecified) is higher in “Percent Effect” value: -4.355% for the first, 1.971% for the second.

`O=C(C1CCCC1)N1CC2(CCN(C3COC3)CC2)Cc2ccccc21` and `O=C(C1CCCC1)N1CC2(CCN(C3COC3)C2)Cc2ccccc21` (stereo unspecified) are the same in “Percent Effect” value: 95.07% for the first, 95.07% for the second.

First: O=C(C1CCCC1)N1CCOc2cccc(F)c21
Second: O=C(C1CCCC1)N1CC2(CCN(C3COC3)C2)OCc2ccccc21 (stereo unspecified)
The “Percent Effect” value of the first is lower: 1.761% for the first, 114.9% for the second.

First: O=C(C1CCCC1)N1CC2(CCCN(C3COC3)C2)Cc2ccccc21 (stereo unspecified)
Second: O=C(Cc1cccnc1)N1CCC2(CCN(C3CCOC3)CC2)C1 (stereo unspecified)
The “Percent Effect” value of the first is higher: 99.05% for the first, 6.84% for the second.

Compared with `Cc1ccc(NC(=O)C2CSCN2C(=O)c2cnn(C)c2)c(C)c1` (stereo unspecified), `CCc1cnc(CN(C)C(=O)NC2CCN(c3ccccc3)C2)s1` (stereo unspecified) is higher in “Percent Effect” value: -7.721% for the first, 0.02013% for the second.

First: O=C(C1CC1)N1C[C@@H](F)[C@@H](OCc2nc3ccccc3o2)C1
Second: COCCCN1C(=O)CC[C@H]2CN(c3ccnc4ccccc34)CC[C@H]21
The “Percent Effect” value of the first is lower: -16.99% for the first, -6.412% for the second.

Going from `N#Cc1cn(CC(=O)NC2CC2)c2ccc(Br)cc2c1=O` to `NC(=O)c1cnc(NC2CCN(c3ccccc3)CC2)c(Cl)c1`, the “Percent Effect” value falls from -2.411% to -3.801%.

Compared with `COC1CCN(CCNC(=O)C2CCCCC2)CC1`, `O=C1CCCCN1c1cccc(CNC2CCCC2)c1` is higher in “Percent Effect” value: -3.467% for the first, 0.3467% for the second.

Compared with `Cc1cc(N(C)Cc2ncc(-c3ccccc3C(=O)O)s2)ncn1`, `Cc1nccc(N(C)Cc2ncc(-c3ccccc3C(=O)O)s2)n1` is higher in “Percent Effect” value: 81.06% for the first, 127.4% for the second.

Going from `COc1cc(N(C)CCC(O)c2ccccc2)ncn1` (stereo unspecified) to `CN(C)C(Cn1ccnc1-c1ccccc1C(=O)O)c1ccccc1Cl` (stereo unspecified), the “Percent Effect” value falls from 13.13% to -23.61%.

First: CN1CC(Nc2nc3c(cnn3-c3ccccc3)c(=O)[nH]2)CCC1=O (stereo unspecified)
Second: CN1CC(=O)N(c2ccccc2)Cc2c(NC3CC3)ncnc21
The “Percent Effect” value of the first is lower: 9.222% for the first, 112.7% for the second.

Compared with `Cc1cccc(N2Cc3c(NC4CCCC4)ncnc3N(C)CC2=O)c1`, `CN1CC(=O)N(c2cccnc2)Cc2c(NC3CC3)ncnc21` is higher in “Percent Effect” value: 95.74% for the first, 103.4% for the second.

First: Cc1csc(CN2CC[C@H]3C(=O)N(c4cccnc4)CCO[C@H]3C2)n1
Second: COc1cc(N2CCC3(C2)CN(c2cccnc2)C(=O)CN3C)ncn1 (stereo unspecified)
The “Percent Effect” value of the first is higher: 6.542% for the first, -13.12% for the second.

`Cc1cccc(N2Cc3nc(=O)[nH]n3C2=O)c1` was tested, and the “Percent Effect” value was 2.871%.
